# Test results: the supplement of paper PMC10681739
# Molecular target: T1, ETS1 (UniProt P14921)
# T1 sequence: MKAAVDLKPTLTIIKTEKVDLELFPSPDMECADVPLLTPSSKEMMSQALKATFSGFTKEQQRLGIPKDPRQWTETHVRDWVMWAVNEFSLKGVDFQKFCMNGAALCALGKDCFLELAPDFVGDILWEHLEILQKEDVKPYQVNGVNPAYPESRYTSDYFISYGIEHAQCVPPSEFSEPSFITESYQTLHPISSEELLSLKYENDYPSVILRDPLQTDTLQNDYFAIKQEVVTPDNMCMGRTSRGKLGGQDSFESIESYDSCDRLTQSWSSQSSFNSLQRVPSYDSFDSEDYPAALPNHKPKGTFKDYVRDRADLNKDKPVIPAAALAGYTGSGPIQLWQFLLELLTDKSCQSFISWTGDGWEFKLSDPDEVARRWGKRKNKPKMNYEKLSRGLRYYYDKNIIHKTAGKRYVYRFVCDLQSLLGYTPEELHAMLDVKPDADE
# Experiment: TF binding intensity (PBM fluorescence), negative control probe (arbitrary fluorescence units); higher = stronger binding
# Protocol: (§1)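 gcPBM negative-control 36-bp genomic probes lacking TF binding sites. Each was incubated with recombinant human ETS1 or RUNX1 alone and detected by antibody fluorescence. Values are medians over replicate spots (4 spots for the ETS1-RUNX1 arrays, 3 for the ETS1-ETS1 array). The probes sit in constant array flanks that are not printed.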
row,Sequence,TF binding intensity
1,AGGTGCACGATGGGTGGGGAGCTGCTCAGGGCACTG (protein concentration 10 nM),112
2,AGAGCCACAGTGTGGCTTGGCTGGTAAATTATTTGT (protein concentration 10 nM),109
3,TAAGTATTAAGAGTTGCAACACTCTAATCAAGGATA (protein concentration 10 nM),102
4,CCACCGAGTGTTCTCGTTGCTCCACCGTAGCATCAG (protein concentration 10 nM),124
5,GCTATCTATTTTAATTAGCTAAGATTGCTATTAATA (protein concentration 10 nM),106
6,TCTTTATCTGTCAGTACCACACTGTCTATTCTCCCA (protein concentration 1 nM),502
7,TAGGTTCTAGCCTGCTTAGCTAGAGTTTAGTTTATT (protein concentration 10 nM),110
8,GCAGTGAGCTGAGATCACACCATTGCACTCCAGCCT (protein concentration 10 nM),135
9,TGGCCTGGGAAAGAACCCACAGGCTTCTGGTTGCTG (protein concentration 1 nM),597
10,AGCTTTCCAAGTTTTTGTGGGCAACATCAACTGTTC (protein concentration 1 nM),486
11,TGGAATCTCATCCAAGCTGGATTTTGCGATCTTTGA (protein concentration 10 nM),104
12,GAGGGTCCCGGCTCTGCCGCAGGCGGGCGGGGCAGA (protein concentration 1 nM),339
13,CCAGCAGCAGTTGTGAATTGGGTAATTTAATGAAAA (protein concentration 10 nM),116
14,AAAGGCATGTAATGAACACTAAAACCCAAGAACCTG (protein concentration 10 nM),114
15,CCGACACTCCATGAGTTAGTTCAGTCCTCTGACACC (protein concentration 10 nM),150
16,GAGCATCACAAGGTCAGAGGAGGGGGCGGCCAGGGT (protein concentration 10 nM),240
17,TGGACTAACTCCATTGCCTTTGTATACATTGGTTTC (protein concentration 10 nM),102
18,TCCAGAAGCAGAGGCTGAGAGAGGGATTCTTGTGCC (protein concentration 10 nM),112
19,GTGTGTGAGCGTGTACCCACAATGTGTAACTTAATT (protein concentration 1 nM),484

row,Sequence,TF binding intensity
1,AGAAAGGCATGTCTCCAGGCTCTAAAGAGGCAAAGG (protein concentration 10 nM),117
2,CATAGTTGCACCTGGTCTACTTTGCTGTCAATTTGT (protein concentration 10 nM),126
3,AGTTATTCTAGCTCAAACCAAGTTATTTTTCACTTT (protein concentration 10 nM),108
4,ATGGATAAGAATGTCTGTGGGTAGCTGTCTCCTCTT (protein concentration 1 nM),444
5,GAAGCAAGGATAATTAACTTCTACCAGTGATCCCCA (protein concentration 10 nM),124
6,TCAGCAGCTCGTGCTGCTTGAAGTGCTGGGGGCGAG (protein concentration 10 nM),153
7,ACCTGGCTGTCTGGCTCCTTACTTTCCACCATTTTC (protein concentration 10 nM),132
8,TCCAGAATTGCAAGGTCTGGGGAGCTGGGTGCCACA (protein concentration 10 nM),107
9,GTCAAAGGCTCTGCAGAGTCAAGTAGCCTCCCACTT (protein concentration 10 nM),112
10,GCTCGCCTACCCACTGATTGCCAGTGTCCTGGGTGA (protein concentration 10 nM),107
11,AAGTTAATGAGATATTGTGGTTGTTTGTGTTTGGTT (protein concentration 1 nM),477
12,TTTCAGAGGGAAAAGAATTTTGCCGTTCGCGTTCGA (protein concentration 10 nM),113
13,GAAATCCAGGAGAAAAATGCAGGACAGTCAGAGTAA (protein concentration 10 nM),106
14,CAGAAGTTATAATAATTAATGATATCATTCAGTGTG (protein concentration 10 nM),118
15,CAACCTAACTATAATGCAAATAGGGATTCTTTTTCT (protein concentration 10 nM),88.5
16,TATCTTTATCATGATCCATTAAAGATGACAGAACTA (protein concentration 10 nM),127
17,TGAATGAGTCTTTTTTTGGCCATCTCTTTATGATTA (protein concentration 10 nM),132
18,TGACCATTTGAGGTTTGTGGTTATGCATATAAAATG (protein concentration 1 nM),577

# Molecular target: RUNX1 (UniProt Q01196)
# Experiment: as above
# Protocol: as §1
# Chain of RUNX1 (Q01196 whole entry): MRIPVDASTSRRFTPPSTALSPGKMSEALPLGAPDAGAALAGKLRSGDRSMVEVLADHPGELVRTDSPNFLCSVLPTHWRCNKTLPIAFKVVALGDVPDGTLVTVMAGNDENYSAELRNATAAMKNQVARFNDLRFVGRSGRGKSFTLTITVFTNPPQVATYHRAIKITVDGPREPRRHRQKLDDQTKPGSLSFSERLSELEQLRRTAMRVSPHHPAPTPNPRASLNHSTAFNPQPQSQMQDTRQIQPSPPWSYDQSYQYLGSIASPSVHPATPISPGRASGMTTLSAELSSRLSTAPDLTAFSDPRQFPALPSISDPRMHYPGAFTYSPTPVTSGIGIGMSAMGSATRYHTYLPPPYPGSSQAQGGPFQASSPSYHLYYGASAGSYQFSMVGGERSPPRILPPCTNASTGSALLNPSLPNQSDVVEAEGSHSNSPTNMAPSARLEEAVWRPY
row,Sequence,TF binding intensity
1,TGAAAAAGGGGAGGGCGGAAGTGACGAGCCGTAGCC (protein concentration 2 nM),891
2,GCACACAAGGCAGTGTTTCCGGGACAGAGGGTGGGC (protein concentration 2 nM),937
3,ACAGTTGCTCCGTCTCTTCCTGTGTCTGGCTTTATT (protein concentration 2 nM),876
